What all share (settings): mRNA level, 48 h; actives raise or lower the signal
Read-out in assay [1]: Cytochrome P450 7A1 (Homo sapiens) (UniProt P22680)
The assay can be described thus: LTEA_HepaRG_CYP7A1: Life Technologies and Expression Analysis (LTEA) Assay for Cytochrome P450 7A1 (CYP7A1) using HepaRG (AID 2283496). Put shortly: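 HepaRG cells plated 48 h, then switched to serum-free induction medium and exposed in duplicate for 48 h to 8-point half-log series from 100 uM in 0.5% DMSO. CYP7A1 mRNA by qRT-PCR (TaqMan), normalized to ACTB/GAPDH/POLR2A; bidirectional fit versus DMSO.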

Read-out in assay [2]: Glutathione S-Transferase (GSTA2), GSTA2 (gene 2939)
The assay can be described thus: LTEA_HepaRG_GSTA2: Life Technologies and Expression Analysis (LTEA) Assay for Glutathione S-Transferase (GSTA2) using HepaRG (AID 2283497). In short, it runs like this:
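Differentiated human HepaRG cells were exposed in duplicate for 48 h in serum-free induction medium, 8 points from 100 uM top in half-log steps, 0.5% DMSO. GSTA2 mRNA was measured by TaqMan qRT-PCR, normalized to ACTB, GAPDH and POLR2A; bidirectional fit versus DMSO.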

Read-out in assay [3]: Glutamate-cysteine ligase catalytic (GCLC), GCLC (gene 2729)
The assay can be described thus: LTEA_HepaRG_GCLC: Life Technologies and Expression Analysis (LTEA) Assay for Glutamate-cysteine ligase catalytic (GCLC) using HepaRG (AID 2283498). In short, it runs like this: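 Differentiated HepaRG cells exposed 48 h in serum-free induction medium, eight-point half-log series topping at 100 uM in 0.5% DMSO, duplicates. GCLC mRNA by qRT-PCR normalized to ACTB, GAPDH and POLR2A, fitted bidirectionally versus DMSO.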

Read-out in assay [4]: growth arrest and DNA damage 45 (GADD45G), GADD45G (gene 10912)
The assay can be described thus: LTEA_HepaRG_GADD45G: Life Technologies and Expression Analysis (LTEA) Assay for growth arrest and DNA damage 45 (GADD45G) using HepaRG (AID 2283499). In short, it runs like this:
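Differentiated human HepaRG cells in serum-free induction medium were exposed for 48 h to 8 half-log concentrations up to 100 uM in 0.5% DMSO, in duplicate. GADD45G mRNA was measured by TaqMan qRT-PCR, normalised to ACTB, GAPDH and POLR2A, and fitted bidirectionally against DMSO.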

Read-out in assay [5]: Glutamate-cysteine ligase regulatory (GCLM), GCLM (gene 2730)
The assay can be described thus: LTEA_HepaRG_GCLM: Life Technologies and Expression Analysis (LTEA) Assay for Glutamate-cysteine ligase regulatory (GCLM) using HepaRG (AID 2283500). In short, it runs like this:
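Cells were plated, cultured 48 h, switched to serum-free induction medium, then dosed in duplicate for 48 h at eight half-log concentrations up to 100 uM. RNA was then profiled by qRT-PCR; gain or loss versus DMSO was fitted.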

Read-out in assay [6]: Glutathione S-transferase M3 (GSTM3), GSTM3 (gene 2947)
The assay can be described thus: LTEA_HepaRG_GSTM3: Life Technologies and Expression Analysis (LTEA) Assay for Glutathione S-transferase M3 (GSTM3) using HepaRG (AID 2283501). Put shortly: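 Differentiated HepaRG cells in serum-free induction medium were exposed in duplicate for 48 h to 8 half-log concentrations up to 100 uM in 0.5% DMSO. GSTM3 mRNA was measured by TaqMan qRT-PCR, normalized to ACTB/GAPDH/POLR2A, and fitted bidirectionally versus DMSO.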

Read-out in assay [7]: Heat shock 70 kDa protein 1 (HSPA1A), gene 3303
The assay can be described thus: LTEA_HepaRG_HSPA1A: Life Technologies and Expression Analysis (LTEA) Assay for Heat shock 70 kDa protein 1 (HSPA1A) using HepaRG (AID 2283502). In short, it runs like this:
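Readout is HSPA1A transcript level by microfluidic qRT-PCR, normalized to three housekeeping genes and analysed for gain or loss of signal relative to 0.5% DMSO. Human HepaRG cultures received test chemicals for 48 h at up to 100 uM.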

Read-out in assay [8]: Hypoxia-inducible factor 1-alpha (Homo sapiens) (UniProt Q16665)
Kind of assay: LTEA_HepaRG_HIF1A: Life Technologies and Expression Analysis (LTEA) Assay for Hypoxia-inducible factor 1 (HIF1A) Trancription factor using HepaRG (AID 2283503). Put shortly: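 Differentiated HepaRG cells in serum-free induction medium exposed 48 h, in duplicate, to 8-point half-log series from 100 uM in 0.5% DMSO. HIF1A mRNA measured by TaqMan qRT-PCR, normalized to ACTB/GAPDH/POLR2A, fitted bidirectionally versus DMSO.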

Read-out in assay [9]: HGF (gene 3082)
The assay can be described thus: LTEA_HepaRG_HGF: Life Technologies and Expression Analysis (LTEA) Assay for Hepatocyte Growth Facto (HGF) using HepaRG (AID 2283505). In short, it runs like this:
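Differentiated human HepaRG cells in serum-free induction medium were exposed in duplicate for 48 h to eight concentrations (top 100 uM, half-log steps, 0.5% DMSO). HGF mRNA was quantified by qRT-PCR, normalized to ACTB, GAPDH and POLR2A.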

Read-out in assay [10]: 3-Hydroxy-3-Methylglutaryl-CoA Synthase 2 (HMGCS2), HMGCS2 (gene 3158)
Kind of assay: LTEA_HepaRG_HMGCS2: Life Technologies and Expression Analysis (LTEA) Assay for 3-Hydroxy-3-Methylglutaryl-CoA Synthase 2 (HMGCS2) using HepaRG (AID 2283504). In short, it runs like this:
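Differentiated human HepaRG cells were exposed in duplicate for 48 h in serum-free induction medium to eight concentrations (top 100 uM, half-log steps, 0.5% DMSO). HMGCS2 mRNA was quantified by TaqMan qRT-PCR, normalised to ACTB, GAPDH and POLR2A, then fitted bidirectionally against DMSO.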

Activity calls are given as the source filed them. Rule for the calls: active = hit-call score of the fitted dose curve at least 0.9, where 1 is the maximum; inactive = score below 0.9.

Hypoxia-inducible factor 1-alpha (Homo sapiens), sequence (Q16665 whole entry, looked up): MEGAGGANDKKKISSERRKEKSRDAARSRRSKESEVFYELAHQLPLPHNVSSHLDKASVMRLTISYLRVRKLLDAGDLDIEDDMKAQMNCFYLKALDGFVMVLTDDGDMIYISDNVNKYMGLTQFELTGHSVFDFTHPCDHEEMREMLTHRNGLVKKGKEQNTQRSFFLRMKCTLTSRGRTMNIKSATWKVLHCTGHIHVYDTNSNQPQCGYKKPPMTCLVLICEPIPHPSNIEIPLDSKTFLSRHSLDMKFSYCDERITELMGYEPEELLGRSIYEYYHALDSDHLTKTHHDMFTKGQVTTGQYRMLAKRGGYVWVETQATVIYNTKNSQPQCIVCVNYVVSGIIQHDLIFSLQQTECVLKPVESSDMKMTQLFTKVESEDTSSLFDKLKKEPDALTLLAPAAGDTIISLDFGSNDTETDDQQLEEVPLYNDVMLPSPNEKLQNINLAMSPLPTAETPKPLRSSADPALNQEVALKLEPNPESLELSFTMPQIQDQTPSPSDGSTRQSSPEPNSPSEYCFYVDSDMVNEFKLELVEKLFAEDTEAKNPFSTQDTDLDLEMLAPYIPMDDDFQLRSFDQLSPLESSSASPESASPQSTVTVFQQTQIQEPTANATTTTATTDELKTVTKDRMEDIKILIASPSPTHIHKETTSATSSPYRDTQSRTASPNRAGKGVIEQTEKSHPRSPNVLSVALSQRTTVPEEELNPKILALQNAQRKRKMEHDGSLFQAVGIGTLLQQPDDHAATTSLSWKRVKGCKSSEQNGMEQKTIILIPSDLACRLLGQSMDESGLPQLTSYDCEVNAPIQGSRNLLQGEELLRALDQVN

Consider `O=C(O)CC(O)C(=O)O` (stereo not drawn), for which the compound was classed as inactive in assay [1], in [2], in assay [3], in assay [4], in [5] and in assay [6]. The compound was called inactive in assay [7], in assay [8] and in assay [9].

For the compound `Cn1c(=O)c2c(ncn2C)n(C)c1=O`, the compound was classed as inactive in [1], in assay [2], in [3], in [4], in assay [5] and in assay [6]. Moreover, the compound was classed as inactive in assay [7], in assay [8] and in [9].

On to `COc1ccc2sc(C(=O)Nc3nnn[nH]3)c(OC(C)C)c2c1`, for which the AC50 in [1] is 96.5 µM (active); in assay [2], 50 µM (active); in assay [4] it was 80.8 µM (active); in assay [6] it was 76.2 µM (active); in [7], 9.47 µM (active); in assay [8], 72 µM (active). The compound was classed as inactive in [3], in [5] and in [9].

As for `CC(C)c1cccc(C(C)C)c1N1C(=O)c2ccc(O)cc2C1=O`, the concentration at half-maximal activity (AC50) in [1] was 93.3 µM (active); in [9], 93 µM (active). For the same compound, the outcome in assay [2], in assay [3], in [4], in [5], in assay [6] and in [7] was inactive. Besides, in [8], the compound was called inactive.

Turning to `CCNc1ccccc1`, the outcome in assay [1], in assay [2], in assay [3], in [4], in assay [5] and in assay [6] was inactive. Besides, the call in assay [7], in assay [8] and in assay [9] was inactive.

`CCCCCCCCO`: the outcome in assay [1], in [2], in [3], in assay [4], in assay [5] and in [6] was inactive. Further, the compound was called inactive in [7], in [8] and in assay [9].

As for `Nc1cccc(N)c1`, the outcome in assay [1], in assay [2], in assay [3], in [4], in [5] and in assay [6] was inactive. The compound was called inactive in [7], in [8] and in assay [9].

Regarding `C=CC(=C)CCC=C(C)C`, the outcome in assay [1], in assay [2], in [3], in [4], in assay [5] and in assay [6] was inactive. For the same compound, the compound was called inactive in assay [7], in [8], in [10] and in assay [9].

Take `C1N2CN3CN1CN(C2)C3`: the compound was classed as inactive in assay [1], in assay [2], in [3], in [4], in assay [5] and in [6]. Also, the compound was classed as inactive in assay [7], in assay [8] and in assay [9].

For `CC[C@H]1CC[C@H](NCc2cc3c(cc2OC)[C@H]2C[C@H]2C(=O)N3C)[C@H](c2ccccc2)N1`, the compound was called inactive in [1], in [2], in assay [3], in [5], in assay [6] and in assay [7]. For the same compound, the compound was called inactive in assay [8], in assay [10] and in assay [9]. Moreover, the AC50 in [4] is 50 µM (active).

`O=C(CCCCCCCCc1cccnc1)N1CCC(C=C(c2ccccc2)c2ccccc2)CC1`: the AC50 in [1] is 27.1 µM (active); in assay [2] it was 28.7 µM (active); in assay [3] it was 12.5 µM (active); in [4], 22.8 µM (active); in assay [5] it was 12.8 µM (active); in [7], 81 µM (active). Besides, the AC50 in assay [8] is 77.2 µM (active); in [9], 11.9 µM (active). In assay [6], the result was inactive.

For `CC(C)=CCCC(C)CCO` (stereo not drawn), the outcome in [1], in assay [2], in [3], in assay [4], in assay [5] and in [6] was inactive. Further, the compound was called inactive in [7], in [8] and in assay [9].

In the case of `CNS(=O)(=O)c1cc(C(=O)N2CCC(CCN3C4CCC3CC(n3c(C)nc5ccccc53)C4)(c3cccc(F)c3)CC2)c(Cl)cc1F` (stereo not drawn), the concentration at half-maximal activity (AC50) in [1] is 21.5 µM (active); in assay [2], 31.8 µM (active); in assay [4], 30.8 µM (active). For the same compound, the call in [3], in [5], in [6], in assay [7], in assay [8] and in assay [9] was inactive.

`CCCCC(CC)COC(=O)c1ccc(C(=O)OCC(CC)CCCC)cc1` (stereo not drawn): the call in assay [1], in assay [2], in [3], in assay [4], in [5] and in assay [6] was inactive. Also, the result in [7], in [8], in [10] and in assay [9] was inactive.

As to `C1=CCCC=CCCC=CCC1`, the compound was classed as inactive in [1], in assay [2], in assay [3], in assay [4], in assay [5] and in assay [6]. The compound was called inactive in assay [7], in [8] and in assay [9].

Regarding `CCCCCCCCCCCCc1ccccc1`, the compound was called inactive in assay [1], in [2], in [3], in assay [4], in assay [5] and in assay [6]. Also, the compound was classed as inactive in assay [7], in assay [8] and in assay [9].

As to `CC(=O)OCCC(C)C`, the result in assay [1], in assay [2], in assay [3], in assay [4], in assay [5] and in [6] was inactive. Moreover, the compound was classed as inactive in [7], in assay [8], in assay [10] and in assay [9].

Turning to `CC(C)=CCCC(C)=CC=O`, the result in [1], in assay [2], in assay [3], in [4], in assay [5] and in [6] was inactive. Also, the call in [7], in [8] and in assay [9] was inactive.

For the compound `CCOC(=O)CC(CC(=O)OCC)(OC(C)=O)C(=O)OCC`, the compound was classed as inactive in assay [1], in [2], in assay [3], in [4], in assay [5] and in [6]. In addition, the call in assay [7], in assay [8] and in [9] was inactive.

Take `On1ccccc1=S`: the outcome in assay [2], in assay [3], in assay [4], in assay [5], in assay [6] and in assay [7] was inactive. In addition, the result in assay [8], in [10] and in assay [9] was inactive.

With `O=C(OC[C@H]1O[C@@H](OC(=O)c2cc(O)c(O)c(OC(=O)c3cc(O)c(O)c(O)c3)c2)[C@H](OC(=O)c2cc(O)c(O)c(OC(=O)c3cc(O)c(O)c(O)c3)c2)[C@@H](OC(=O)c2cc(O)c(O)c(OC(=O)c3cc(O)c(O)c(O)c3)c2)[C@@H]1OC(=O)c1cc(O)c(O)c(OC(=O)c2cc(O)c(O)c(O)c2)c1)c1cc(O)c(O)c(OC(=O)c2cc(O)c(O)c(O)c2)c1`, the AC50 in assay [1] is 9.29 µM (active); in [4], 25.6 µM (active); in [5], 15.2 µM (active); in assay [10], 9.74 µM (active); in [9] it was 15.2 µM (active). Besides, the outcome in assay [3], in [6], in assay [7] and in assay [8] was inactive.

As for `CC[C@H]1OC(=O)[C@H](C)[C@@H](O[C@H]2C[C@@](C)(OC)[C@@H](O)[C@H](C)O2)[C@H](C)[C@@H](O[C@@H]2O[C@H](C)C[C@H](N(C)C)[C@H]2O)[C@](C)(O)C[C@@H](C)C(=O)[C@H](C)[C@@H](O)[C@]1(C)O`, the compound was classed as inactive in assay [1], in assay [2], in assay [3], in assay [5], in [6] and in [7]. Besides, in assay [9], the result was inactive.

Regarding `CC(C)CC(C)(O)C#CC(C)(O)CC(C)C` (stereo not drawn), the compound was called inactive in [2], in [3], in assay [4], in assay [5], in assay [6] and in [7]. In addition, the compound was called inactive in [8], in [10] and in assay [9].

Turning to `O=c1n(CC2CO2)c(=O)n(CC2CO2)c(=O)n1CC1CO1` (stereo not drawn), the result in [1], in assay [2], in assay [3], in [4], in assay [5] and in assay [6] was inactive. The call in [7], in assay [8] and in [9] was inactive.

Usually AC50 stands for the concentration at which the activity in the assay is half-maximal.

The record behind these values is PubChem BioAssay (EPA / NIEHS).
